Test results as given in PubChem BioAssay (Tox21).
Inconclusive results are not listed. A call without a number means that no potency is given here. Calls of active or inactive are those of the source. Calls come from the whole dose curve; as a rule, active = well fitted cell-killing curve with a large enough effect in the repeat runs; inconclusive = weak or mixed curves; inactive = no such curve, though single readings can be large or run the other way.

Experiment: qHTS assay to identify small molecule antagonists of the peroxisome proliferator-activated receptor delta (PPARd) signaling pathway - cell viability counter screen (AID 743213); note: nearly all actives have a fitted effect of over 50% in size
Details: PPARd-bla HEK293H viability, CellTiter-Glo luminescence, 17 h; series mostly up to 62 µM
Description: U.S. Tox21 Program National Center for Advancing Translational Sciences [NCATS] NIH Chemical Genomics Center [NCGC] U.S. Environmental Protection Agency [EPA] National Institutes of Environmental Health Sciences [NIEHS] National Toxicology Program [NTP] U.S. Food and Drug Administration [FDA] Tox21 Assay Overview: The peroxisome proliferator-activated receptors (PPARs) are lipid-activated transcription factors of the nuclear receptor superfamily with three distinct subtypes namely PPAR alpha, PPAR delta (PPARd) and PPAR gamma. All these subtypes heterodimerizes with Retinoid X receptor (RXR) and have different physiological functions. […] To identify the compounds that inhibit PPAR-delta signaling, GeneBLAzer PPAR delta UAS-bla HEK293H cell line (Invitrogen, Carlsbad, CA, USA) containing a beta-lactamase reporter gene under the control of an Upstream Activator Sequence (UAS) was used to screen the Tox21 compound library. The cytotoxicity of the Tox21 compound library against the PPARd-bla cell line was tested in parallel by measuring the cell viability using CellTiter-Glo assay (Promega, Madison, WI) in the same wells.
Tox21 Assay Protocol Summary: PPARd-bla cells were dispensed at 3000 cells/5uL/well in 1536-well black wall/clear bottom plates using a Multidrop Combi (Thermo Fisher Scientific, Waltham, MA) dispenser. After the assay plates were incubated at 37 C and 5% CO2 for 5 h, 23 nL of compounds dissolved in DMSO, positive controls or DMSO only was transferred to the assay plate by a Pintool station (Kalypsys, San Diego, CA), followed by addition of 1ul L165041 (300 nM, final concentration in the wells). The assay plates were incubated at 37 C for 17 h, and then 1 uL of LiveBLAzerTM B/G FRET substrate was added using a Bioraptr Flying Reagent Dispenser (FRD) workstation (Beckman Coulter, Indianapolis, IN, USA). The assay plates were incubated at room temperature for 2 h and fluorescence intensity was measured by an Envision plate reader (PerkinElmer, Shelton, CT). For cell viability readout that measures cytotoxicity, 3 ul/well of CellTiter-Glo reagent was added into the assay plates using a Bioraptr FRD. After 30 min incubation at room temperature, the luminescence intensity in the plates was measured using a ViewLux plate reader (PerkinElmer).

Row | Structure (SMILES) | Potency
1 | O=c1[nH]c2ccccc2o1 | inactive
2 | CCNP(=S)(OC)O/C(C)=C/C(=O)OC(C)C (stereo not given) | inactive
3 | CCCCCCC(=O)CCCCCC/C=C/C[C@@H](O)[C@H](O)[C@@](N)(CO)C(=O)O | inactive
4 | CCN(CCO)CCn1c(Cc2ccccc2)nc2c1c(=O)n(C)c(=O)n2C | inactive
5 | NCCOS(=O)(=O)O | inactive
6 | NC(=O)OCCCc1ccccc1 | inactive
7 | CN(C)C1CCCCC1 | inactive
8 | C(COCC1CO1)OCC1CO1 (stereo not given) | inactive
9 | C=C1CC[C@@]2(O)[C@H]3Cc4ccc(O)c5c4[C@@]2(CCN3CC2CC2)[C@H]1O5 | inactive
10 | COc1ccc(C=O)cc1O | inactive
11 | COc1cccc([C@@]2(O)CCCC[C@@H]2CN(C)C)c1 | inactive
12 | CCC(C(N)=O)N1CCCC1=O (stereo not given) | inactive
13 | Cl/C=C/CCl | inactive
14 | BrCc1ccc(Br)cc1 | inactive
15 | O=C(O)c1c(Cl)ccc2cc(Cl)cnc12 | inactive
16 | N[C@@H](Cc1ccc(Oc2cc(I)c(O)c(I)c2)c(I)c1)C(=O)O | inactive
17 | CC(C)(C)C(=O)Cl | inactive
18 | CCC(C)(C#N)N=NC(C)(C#N)CC (stereo not given) | inactive
19 | O=C(NC(=O)c1c(F)cccc1F)Nc1cc(Cl)c(F)c(Cl)c1F | inactive
20 | COP(=O)(OC)O/C(C)=C/C(=O)N(C)C | inactive

Row | Structure (SMILES) | Potency
21 | CC(C)(N)Cc1ccccc1Cl | inactive
22 | OP(O)c1ccccc1 | inactive
23 | Clc1nc(Cl)nc(Nc2ccccc2Cl)n1 | inactive
24 | O=P(O)(O)CN(CP(=O)(O)O)CP(=O)(O)O | inactive
25 | NC1(c2ccccc2)CCCCC1 | inactive
26 | Cn1c(CCCC(=O)O)nc2cc(N(CCCl)CCCl)ccc21 | inactive
27 | C=C(Cl)CCl | inactive
28 | N#CN=C1SCCN1Cc1ccc(Cl)nc1 | inactive
29 | [P]#[In] | inactive
30 | O=C(Cl)OCc1ccccc1 | inactive
31 | Clc1ccc(C(Cl)(Cl)Cl)cn1 | inactive
32 | CCN(CC)C1CCCCC1 | inactive
33 | C=CC1(C)OC(=O)N(c2cc(Cl)cc(Cl)c2)C1=O (stereo not given) | inactive
34 | CC(O)CCl (stereo not given) | inactive
35 | O=P(O)(O)c1ccccc1 | inactive
36 | CCC1(c2ccccc2)C(=O)N(COC)C(=O)N(COC)C1=O | inactive
37 | C=CCC1(C(C)CC)C(=O)NC(=O)NC1=O (stereo not given) | inactive
38 | Cc1ccc2c(c1)C1CN(C)CCC1N2 (stereo not given) | inactive
39 | C[C@H](N)C(=O)c1ccccc1 | inactive
40 | NNC(N)=O | inactive
